Measurements reported in PubChem BioAssay AID1789 (The Scripps Research Institute Molecular Screening Center, 2009).
The campaign covered roughly 290,000 compounds. About 2,700 (0.93%) were called active. Shown is part of a subset that was picked to be rich in actives. A number with no mark means an inactive call.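 How the source made its calls: active means inhibition above the screen-wide mean plus 3 SD, computed separately per campaign (cut at about 16% in these data); inactive means the rest.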

test system: Heat shock protein HSP 90 (rabbit reticulocyte lysate; luciferase refolding); experiment: HSP90 inhibitors, primary screen, cell lysate, luminescence (AID 1789); conditions: 3 h, at 5.6 µM, active compounds read high;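 further: 0% = DMSO wells and 100% = 60 µM geldanamycin wells; inhibitors lower the luminescence because luciferase stays unfolded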

SMILES | inhibition
Nc1nnnn1/N=C/c1cccc(Br)c1 | -1.72%
O=[N+]([O-])c1ccc(N=Cc2c(O)ccc3ccccc23)cc1 | 2.1%
Cc1ccccc1OCC(=O)N(Cc1cccc(F)c1)C1CCS(=O)(=O)C1 (stereo unspecified) | -1.03%
COc1ccc(NC(=O)NCc2ccc3c(c2)OCO3)c(OC)c1 | -7.38%
Cc1ccc(S(=O)(=O)c2c(N)n(C)c3nc4ccccc4nc23)cc1 | -1.87%
CCOc1ccc(C2NC(=S)NC3=C2CCc2ccccc23)cc1 (stereo unspecified) | 24.1% (active)
O=C1CCC(C(=O)N2CCC(O)(c3ccccc3)CC2)CN1CCc1ccccc1 (stereo unspecified) | -4.78%
CCOc1ccc(S(=O)(=O)N2CCCC(C(=O)N3CCC(C(N)=O)CC3)C2)cc1Cl (stereo unspecified) | -3.03%
Cc1ccc2nc(-c3ccc(Br)cc3)cn2c1 | 75.1% (active)
COC(=O)C1(C)CC1(c1ccccc1)c1ccccc1 (stereo unspecified) | 1.72%
COc1cc2ccccc2cc1C(=O)Nc1nc(C)c(C(C)=O)s1 | 10.7%
O=C(COC(=O)/C=C/c1cccs1)NC1CCCCC1 | 1.87%
Brc1ccc2nc(N3CCCC3)sc2c1 | 7.29%
COCCn1c(SCc2nnc(-c3ccc(OC)c(OC)c3)o2)nc2sc3c(c2c1=O)CCC3 | 1.74%
COc1cc(/C=N/NC(=O)c2cc(C)n(-c3ccc(F)cc3)c2C)cc(OC)c1O | 6.31%
COc1ccc(-c2cn3ccsc3n2)cc1 | 6.4%
C=CCN(C(=O)Nc1ccc2c(c1)nc(C)n2C)c1ccccc1 | 2.61%
O=C(CN1C(=O)COc2ccc(Cl)cc21)N1CCOCC1 | 4.17%
Cc1ccc(Sc2cc(C(=O)c3ccccc3C(=O)O)ccc2[N+](=O)[O-])cc1 | -2.36%
Cn1cccc1-c1nc2ccccc2n1C | 2.48%
CC(NCC(=O)Nc1cc(Cl)cc(Cl)c1)c1ccccc1 (stereo unspecified) | 10.2%
O=c1ccc(-c2ccc(S(=O)(=O)Nc3ccccc3)o2)n[nH]1 | -6.52%
COc1ccc(C(=O)n2nc(C)c(Br)c2C)cc1OC | 4.92%
Cc1ccc(C(=O)COC(=O)c2cccc(N3C(=O)c4c(C)nc5ccccc5c4C3=O)c2)cc1C | 21.8% (active)

SMILES | inhibition
Cc1ccc2c(C)c(C(=O)N(C)CCC3CCCCO3)oc2c1C (stereo unspecified) | -5.53%
O=C(OC1CCOC1=O)c1ccc(-c2nc3ccccc3s2)s1 (stereo unspecified) | 35.8% (active)
CCn1ccnc1CN(C)C(=O)c1ccc2nc(Cc3ccc(OC)cc3)oc2c1 | -0.73%
COC(=O)c1ccccc1NC(=O)CSc1n[nH]c(-c2ccncc2)n1 | -0.92%
CC(=O)c1ccc(NC(=O)Cn2c(=O)oc3ccccc32)cc1 | -5.66%
CCCCCc1ccc(-c2ccc(OCC)cc2)nc1 | 0.91%
CCOc1ccc(-c2nnc(-c3ccco3)o2)cc1 | 30.8% (active)
CCc1ccc2oc(-c3ccc(N)cc3)nc2c1 | 26.4% (active)
CCCCCCC(=O)Nc1nc(C)c(-c2csc(Nc3cc(Cl)ccc3OC)n2)s1 | 4.86%
CC(C)(C)OC(=O)c1c(N)n(CCCN2CCCC2=O)c2nc3ccccc3nc12 | 17.2% (active)
COCC1CCCN(C(=O)c2ccc3oc(C(C)C)nc3c2)C1 (stereo unspecified) | 2.21%
O=C1CCC([N+](=O)[O-])C(c2ccccc2Br)N1 (stereo unspecified) | 78.7% (active)
COc1cc(C(=O)OCC(=O)NC(C)CCc2ccccc2)cc(OC)c1OC (stereo unspecified) | 0.2%
O=C(Oc1cccc(C(=S)N2CCOCC2)c1)c1cccc(Cl)c1 | -2.58%
CSc1nnc2ccc(-c3ccc(C)cc3)nn12 | -5.22%
O=C(O)c1ccc(N=NN2CCOCC2)cc1 | 20.6% (active)
COc1ccc(N(CC(=O)Nc2cc(OC)cc(OC)c2)S(=O)(=O)c2c(C)n[nH]c2C)cc1 | -1.64%
Cc1ccnc(N2C(=O)c3ccccc3C2Nc2ccc3c(c2)OCCO3)c1 (stereo unspecified) | 1.87%
Cc1ccccc1C1CC(c2cccs2)=NN1S(C)(=O)=O (stereo unspecified) | -0.31%
CCOc1ccc(OCc2ccc(C(=O)Nc3cccc(C)n3)o2)cc1 | 16.8% (active)
Cc1cc(C)cc(C(=O)OCC(=O)NCCNC(=O)COC(=O)c2cc(C)cc(C)c2)c1 | -1.1%
O=C(Nc1ccccc1)c1ccc2c(c1)OCCCO2 | 31.5% (active)
CCC(=O)Nc1c(S(=O)(=O)c2ccccc2)c2nc3ccccc3nc2n1Cc1ccccc1 | 5.13%
CCCOc1ccccc1C(=O)NCCCC(=O)O | 1.45%

SMILES | inhibition
Cc1n[nH]c(C)c1S(=O)(=O)N1CCCC(C(=O)Nc2ccc(Br)cc2)C1 (stereo unspecified) | -0.76%
Cn1c(SCC(=O)N2CCCC2)nnc1-c1cccs1 | -5.69%
O=C(Cn1ncc(N2CCCC2)c(Br)c1=O)c1ccc(Cl)cc1 | -0.91%
CNC(=S)N/N=C/c1ccc(N2CCOCC2)s1 | 5.17%
Cc1cccc(N=C2NN=C(c3c[nH]c4ccccc34)CS2)c1 | 8.26%
O=C(NC1CCCCCCC1)c1cccs1 | -3.45%
Cc1cc(N2CCOCC2)nc(-c2ccc(Br)cc2)n1 | 7.23%
Clc1ccc(Nc2nc(-c3cccs3)cs2)nc1 | 6.93%
COc1ccc(C)cc1NC(=O)CNCc1cccs1 | 9.78%
CCC(=C/c1sc2ccc3ccccc3c2[n+]1C)/C=C1\Sc2ccc3ccccc3c2N1C | 19.1% (active)
COc1ccc(C(=S)Nc2ccccc2)cc1 | -0.81%
COc1ccc(-c2cn(-c3ccc(OC)cc3)c(=S)[nH]2)cc1 | 0.9%
O=C(Cc1ccccc1)N1CCN(S(=O)(=O)c2ccc([N+](=O)[O-])cc2)CC1 | 20% (active)
COc1ccc(-c2cn3cccnc3n2)cc1 | 0%
Cn1ncc2c(NNC(=O)Cc3cccc4ccccc34)ncnc21 | 5.78%
CCOC(=O)CSc1nc(N2CCOCC2)c2c(c1C#N)CC(C(C)C)OC2 (stereo unspecified) | 0.22%
Cc1nc(COc2cc3oc(=O)cc(C)c3cc2Cl)cs1 | 1.76%
CCOc1ccc(NC(=O)[C@H](C)NC(=O)C2CC(=O)N(c3ccc(OC)cc3)C2)cc1 (stereo partly specified) | 2.77%
COCC1CCN(C(=O)CCc2nnc(C3(c4ccc(Cl)cc4)CCC3)o2)C1 (stereo unspecified) | -3.96%
CCOc1ccc(OCc2cccc(C(=O)N(CC)CC)c2)cc1 | 19.7% (active)
Cc1nc([N+](=O)[O-])cn1CC(=O)Nc1ccc(Cl)cc1 | -5.8%
O=C(COc1nsnc1N1CCOCC1)Nc1ccccc1Cl | -3.12%
Cc1cc(C)nc(S/C=C/C(=O)c2ccccc2)n1 | 34.3% (active)
